Experimental findings from ChEMBL document CHEMBL3988442, “University of Dundee, Small-Polar-MMV Screening Library” (2021) are described below.

The campaign covered roughly 48,000 compounds. About 13,000 (27%) showed an effect of 50% or more. Some of the results follow.

In the test the test system is Wolbachia pipientis. The test is described as follows: Anti-Wolbachia Cell-Based Screen. The test is classed as functional. Set-up: scale not given: in the data most compounds retested in dose-response had high values. The conditions noted are these: 5 µM.
Take `CN1CCOC(CNCc2cccc(OCc3ccccn3)c2)C1` (stereo not drawn): the “Percent Effect” value is -19.83%.
In the case of `Cc1cc(F)ccc1S(=O)(=O)NCC(O)c1cccn1C` (stereo not drawn), the “Percent Effect” value was -4.916%.
`COc1ccc(S(=O)(=O)NCCCc2ccc(N(C)C)cc2)cc1F`: the “Percent Effect” value was 8.354%.
Turning to `CC(C)(C)c1coc([C@@H]2COCCN2Cc2ncc[nH]2)n1`, the “Percent Effect” value is -0.9304%.
As for `O=C1NC2(Cc3ccccc31)CN(CC1CCNCC1)C2`, the figure is 115.6%; as for `CCc1ccc(OCCN(C)C(=O)c2ccncc2Cl)cc1`, -12.28%.
With `CC(C)c1noc(CN2CCN(C(=O)c3ccncc3F)CC2)n1`, the “Percent Effect” value came out at 113.2%.
As for `O=C(C1CC(=O)N(c2n[nH]c3cc(Br)ccc23)C1)N1CCOCC1` (stereo not drawn), the “Percent Effect” value is on record as 93.25%.
For the compound `CC(C)NC(=O)N1CCC(n2ccc(C(F)(F)F)n2)CC1`, the “Percent Effect” value is listed as -15.91%.
As to `CCCc1nnnn1Cc1cn2c(C)cccc2n1`, the “Percent Effect” value was found to be -18.43%.
Turning to `COc1cccc(CNc2cnn(C)c(=O)c2Cl)c1`, the “Percent Effect” value is reported as -15.43%.
Take `CCCNC(=O)c1cc2c([nH]c1=O)CC(c1cccs1)CC2=O` (stereo not drawn): the “Percent Effect” value was 1.208%.
As to `Cc1ccc(S(=O)(=O)n2ccc(C(=O)NCC(F)(F)F)c2)cc1`, the “Percent Effect” value was found to be 31.33%.
`Cc1nc(N(Cc2ccncc2)CC2CCCO2)c2ccsc2n1` (stereo not drawn): the “Percent Effect” value is on record as 2.161%.
For the compound `CN(C)C1CCN(C(=O)C2SCCc3ccccc32)CC1` (stereo not drawn), the “Percent Effect” value came to -22.58%.
As for `Cc1csc(C2(NCc3nnc(-c4ccco4)o3)CCCC2)n1`, the figure is -3.858%; as for `C[S+]([O-])c1cccc(NC(=O)N(CCC#N)Cc2ccccn2)c1` (stereo not drawn), -5.424%; as for `CNc1nc(C2CCCN2C(C)=O)nc2c1CN(CCO)CC2.O=CO` (stereo not drawn), 123.3%.
Under `CNC(=O)c1cnn2c(C3CCCN3C)ccnc12` (stereo not drawn) stands 176.6%; under `COc1ccccc1OCc1nc2cc3c(cc2c(=O)o1)OCCCO3`, -14.32%.
Regarding `CN(Cc1cc(Br)cn1C)C(=O)c1cscn1`, the “Percent Effect” value is 4.085%.
Consider `COc1cccc(CN2CCN(CC(C)C)C(=O)C2C)c1O` (stereo not drawn), for which the “Percent Effect” value was -13.51%.
On to `Cl.O=C(c1ccccc1)N1CCC2(CC1)CNc1c(F)cccc12`, for which the “Percent Effect” value worked out at 97.7%.
Consider `CS(=O)(=O)N1CCC(c2nnc3ccc(C(=O)N4CCCC4)cn23)C1` (stereo not drawn), for which the “Percent Effect” value amounted to -3.487%.
Turning to `CCS(=O)(=O)NCCN1CCN(C(C#N)c2ccccc2)CC1` (stereo not drawn), the “Percent Effect” value amounted to 106.3%.
Regarding `CCc1nc(C)c([C@H]2CN(C)C[C@@H]2C(=O)NC(C)(C)c2ccccc2)[nH]1`, the “Percent Effect” value was -16%.
On to `CCCS(=O)(=O)N1Cc2ccnn2CC(c2nc(C)no2)C1.O=C(O)C(F)(F)F` (stereo not drawn), for which the “Percent Effect” value is -10.4%.
With `Cc1ccc(CN2CC3(CCNCC3)CCC2=O)c(F)c1F`, the “Percent Effect” value is -4.713%.
Turning to `Cn1ncc2c(NCC3CCS(=O)(=O)C3)nc(-c3ccncc3)nc21` (stereo not drawn), the “Percent Effect” value is reported as 10.96%.
Turning to `O=C(CCCNCc1ccc(Cl)c2cccnc12)NC1CC1`, the “Percent Effect” value is on record as -3.748%.
As for `CN1CCC(Cc2noc(-c3cccc(Oc4ncccn4)c3)n2)CC1`, the “Percent Effect” value was 7.717%.
Turning to `Cc1noc(CCCC(=O)NC(C)c2cccnc2)n1` (stereo not drawn), the “Percent Effect” value was -10.11%.
For `Fc1ccc(-c2cc(NCCC3CCOC3)n3nccc3n2)cc1` (stereo not drawn), the “Percent Effect” value worked out at 40.16%.
Under `COc1ccc(CCC(=O)Nc2ccncc2C)cc1` stands 3.309%.
Consider `O=C(c1ccco1)N1CCC2(CC1)C(=O)NCCN2CC1CC1`, for which the “Percent Effect” value was 0.967%.
For `CN(C)c1ccc(C2CCN(c3cnccn3)CC2)nc1`, the “Percent Effect” value is reported as 110.3%.
Under `O=C(O)c1ncccc1OCC(F)(F)F` stands 2.885%; under `O=C1CCCN1Cc1ncn2c1CN(S(=O)(=O)c1cccs1)CCC2`, -2.152%; under `Cc1nccn1-c1ccc(CN2CC3C[C@@H](O)CN3C[C@@H]2C)cc1` (stereo partly drawn), 108%.
With `CN(C)c1ccc(NC(=O)NCc2cccs2)cn1`, the “Percent Effect” value stood at -3.387%.
Under `C[C@H]1C[C@H]2CN(C(=O)c3cccc4c3OCCO4)CC[C@H]2O1` stands 2.231%.
`CN(CCc1ccccn1)C(=O)C(c1cccnc1)N1CCOCC1` (stereo not drawn): the “Percent Effect” value is 2.073%.
As to `Cn1cc(N2CC3(CCN(CC4CCOCC4)CC3)OCC2=O)cn1.O=C(O)C(F)(F)F`, the “Percent Effect” value was determined as -12.75%.
As to `CCN1C(=O)C[C@@H]2[C@@H]1CCN2S(=O)(=O)c1ccccc1`, the “Percent Effect” value worked out at -17.79%.
On to `CCOCC1CN(S(=O)(=O)c2cccc(C)c2)Cc2nccn2C1` (stereo not drawn), for which the “Percent Effect” value amounted to 102.9%.
On to `O=C(c1ccc2[nH]nnc2c1)N1CCC(Nc2cccnn2)CC1`, for which the “Percent Effect” value was found to be 101.2%.
Turning to `N#Cc1cccc(S(=O)(=O)NC(=O)COCC(F)(F)F)c1`, the “Percent Effect” value worked out at -9.311%.
Regarding `O=C(c1cc2c([nH]c1=O)CCC2)N1CCCCCC1c1ccncc1` (stereo not drawn), the “Percent Effect” value is 23.88%.
